# Measurements: PubChem BioAssay (NCATS)
# Inconclusive results are not listed. Entries that show only a call come without a potency. The source made the active and inactive calls. The call rests on the fitted dose curve.
# Target: Atrial natriuretic peptide receptor 1 (Homo sapiens) (UniProt P16066)
# Assay: Natriuretic polypeptide receptor (hNpr1) antagonism - Pilot CMLD screen (AID 1347052);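 further: HEK293 cells with hNpr1 stimulated by hNppA peptide at 0.1 nM; cGMP level read as GloSensor luciferase luminescence after agonist stimulation; series mostly up to about 9.2 µM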
# Atrial natriuretic peptide receptor 1 (Homo sapiens), sequence (P16066 whole entry, looked up): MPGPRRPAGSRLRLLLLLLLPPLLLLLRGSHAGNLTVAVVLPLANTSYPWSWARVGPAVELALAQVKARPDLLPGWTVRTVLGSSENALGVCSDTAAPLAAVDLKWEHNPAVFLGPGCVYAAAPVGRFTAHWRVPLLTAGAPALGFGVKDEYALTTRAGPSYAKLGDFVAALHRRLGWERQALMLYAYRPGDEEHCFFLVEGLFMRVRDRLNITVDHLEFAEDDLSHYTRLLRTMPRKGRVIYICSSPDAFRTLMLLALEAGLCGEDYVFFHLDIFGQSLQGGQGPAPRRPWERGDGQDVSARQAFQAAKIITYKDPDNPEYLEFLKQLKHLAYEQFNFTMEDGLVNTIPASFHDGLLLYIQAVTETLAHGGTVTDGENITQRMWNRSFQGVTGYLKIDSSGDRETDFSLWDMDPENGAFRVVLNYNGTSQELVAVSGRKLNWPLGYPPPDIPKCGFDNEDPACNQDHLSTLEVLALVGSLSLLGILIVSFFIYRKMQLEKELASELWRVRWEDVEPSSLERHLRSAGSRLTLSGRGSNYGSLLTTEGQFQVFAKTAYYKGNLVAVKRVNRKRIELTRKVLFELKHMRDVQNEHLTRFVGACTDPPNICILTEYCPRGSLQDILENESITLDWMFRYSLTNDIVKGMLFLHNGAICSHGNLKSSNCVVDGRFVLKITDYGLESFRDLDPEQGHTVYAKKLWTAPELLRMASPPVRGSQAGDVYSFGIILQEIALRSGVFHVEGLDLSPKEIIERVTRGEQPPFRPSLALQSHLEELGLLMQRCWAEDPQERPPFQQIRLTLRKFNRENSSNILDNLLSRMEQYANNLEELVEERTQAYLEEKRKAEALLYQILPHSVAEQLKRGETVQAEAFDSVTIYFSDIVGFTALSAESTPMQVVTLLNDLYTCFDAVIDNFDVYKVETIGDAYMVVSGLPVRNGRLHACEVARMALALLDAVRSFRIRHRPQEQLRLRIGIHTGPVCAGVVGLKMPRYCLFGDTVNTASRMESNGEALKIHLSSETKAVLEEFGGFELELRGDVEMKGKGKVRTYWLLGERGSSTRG
compound,measurement,value
Cc1ccccc1Nc1oc(-c2ccccc2)nc1-c1cccc2ccccc12,Potency,inactive
